The supplement of paper PMC3545927
The other results are listed elsewhere or left out. How many sequences the whole screen found active is unknown.

Biological target: furin, P09958
Experiment: furin cleavage Z-score vs untreated control; higher = more cleavage, active = 3.5 or more, inactive = 1 or less, 8 variable residues between constant flanks
How it was run: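 Sequencing of released DNA, tagged with adapters by PCR, gave read counts used as abundance. That DNA was freed when purified furin cut N-terminally bead-bound 8-mer peptides fused to a cDNA oligonucleotide, in 0.01 ml reactions at 1:10 enzyme:substrate in 50 mM HEPES pH 7.5 with CaCl2 and NaCl, lasting 7.5, 15 or 30 min. The cleavage Z-score was the lowess-adjusted log count versus furin-free reactions, scaled by median absolute deviation.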

Chain of furin, P09958 (P09958 whole entry): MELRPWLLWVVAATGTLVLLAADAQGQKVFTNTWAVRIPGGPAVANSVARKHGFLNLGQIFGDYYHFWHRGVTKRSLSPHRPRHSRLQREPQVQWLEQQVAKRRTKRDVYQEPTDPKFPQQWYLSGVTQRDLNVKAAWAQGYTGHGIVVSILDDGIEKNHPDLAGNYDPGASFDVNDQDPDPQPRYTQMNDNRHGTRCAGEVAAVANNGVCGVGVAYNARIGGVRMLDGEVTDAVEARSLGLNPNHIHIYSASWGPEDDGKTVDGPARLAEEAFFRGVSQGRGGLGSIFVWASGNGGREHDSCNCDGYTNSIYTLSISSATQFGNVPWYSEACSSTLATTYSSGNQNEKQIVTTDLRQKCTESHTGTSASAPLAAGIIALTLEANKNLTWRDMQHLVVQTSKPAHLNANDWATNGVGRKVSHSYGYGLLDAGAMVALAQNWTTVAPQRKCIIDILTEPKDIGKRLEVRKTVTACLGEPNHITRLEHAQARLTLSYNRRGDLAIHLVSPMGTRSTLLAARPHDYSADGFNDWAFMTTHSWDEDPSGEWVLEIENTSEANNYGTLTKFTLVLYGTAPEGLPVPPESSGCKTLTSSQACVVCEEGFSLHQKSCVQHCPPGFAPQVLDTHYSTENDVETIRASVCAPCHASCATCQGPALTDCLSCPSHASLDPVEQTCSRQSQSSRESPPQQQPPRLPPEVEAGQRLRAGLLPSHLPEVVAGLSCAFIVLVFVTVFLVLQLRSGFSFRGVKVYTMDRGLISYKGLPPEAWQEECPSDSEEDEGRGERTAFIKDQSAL

| Sequence | furin cleavage Z-score (7.5 min) | furin cleavage Z-score (15 min) | furin cleavage Z-score (30 min) |
| --- | --- | --- | --- |
| CAVSKGWRLLAGNASASA [HC670] | 0.0516 (inactive) | -0.975 (inactive) | -0.799 (inactive) |
| CAWGENDTDVAGNASASA [HC425] | -1.56 (inactive) | -0.446 (inactive) | -2.12 (inactive) |
| CALDGVRLHRAGNASASA [HC1223] | -1.06 (inactive) | 0.461 (inactive) | -0.00108 (inactive) |
| CALVVTSTWVAGNASASA [HC2145] | -0.711 (inactive) | -0.969 (inactive) | -0.561 (inactive) |
| CAEVWTSTWVAGNASASA [HC2188] | 0.933 (inactive) | 0.313 (inactive) | 0.822 (inactive) |
| CATEPCSGSWAGNASASA [HC1852] | -0.934 (inactive) | -0.739 (inactive) | -1.88 (inactive) |
| CALRKRDVSVAGNASASA [FS-1676] | 4.02 (active) | 6.7 (active) | 7 (active) |
| CARPVRDDSVAGNASASA [FS-3029] | 0.58 (inactive) | -0.207 (inactive) | -0.229 (inactive) |
| CALSKRLGRSAGNASASA [FS-1644] | 9.63 (active) | 10.3 (active) | 7.46 (active) |
| CARRKRSIEEAGNASASA [FS-2230] | 9.81 (active) | 9.11 (active) | 9.55 (active) |
| CARRKRSPTQAGNASASA [FS-2069] | 11.3 (active) | 13.3 (active) | 8.55 (active) |
| CALKKRIKSVAGNASASA [FS-2123] | -0.488 (inactive) | -0.595 (inactive) | 0.647 (inactive) |
| CAEVPCHRLSAGNASASA [HC2385] | 0.65 (inactive) | 0.937 (inactive) | 2.67 |
| CAVAKAVDFIAGNASASA [HC755] | -0.603 (inactive) | -0.471 (inactive) | -1.43 (inactive) |
| CARALRNVWQAGNASASA [FS-1682] | -1.32 (inactive) | 1.58 | 0.167 (inactive) |
| CARRVRSVILAGNASASA [FS-2301] | -0.109 (inactive) | -0.0349 (inactive) | 1.3 |
| CARASRDSSEAGNASASA [FS-2892] | -0.582 (inactive) | 0.0813 (inactive) | -0.0253 (inactive) |
| CARQPRLVGAAGNASASA [FS-2171] | -0.691 (inactive) | -0.656 (inactive) | -0.39 (inactive) |
| CARMKRKVGAAGNASASA [FS-1752] | 2.2 | 4.54 (active) | 4.95 (active) |
| CARRVRSRTHAGNASASA [FS-3071] | 0.143 (inactive) | 0.522 (inactive) | 1.9 |
| CARRVRSAEEAGNASASA [FS-2376] | 7.77 (active) | 9.29 (active) | 6.7 (active) |
| CARASRDVAQAGNASASA [FS-1686] | 3.28 | 3.03 | 3.8 (active) |
| CALRKRLLRDAGNASASA [FS-686] | 9.49 (active) | 11.5 (active) | 8.89 (active) |

| Sequence | furin cleavage Z-score (7.5 min) | furin cleavage Z-score (15 min) | furin cleavage Z-score (30 min) |
| --- | --- | --- | --- |
| CALRKRLTPLAGNASASA [FS-1883] | -1.32 (inactive) | -0.87 (inactive) | 0.456 (inactive) |
| CAKCTTPCSGAGNASASA [HC1954] | -0.367 (inactive) | 0.0622 (inactive) | 0.776 (inactive) |
| CAEVVTSTWKAGNASASA [HC2254] | -0.33 (inactive) | -0.194 (inactive) | 1.09 |
| CAGVCCSMSYAGNASASA [HC1996] | -0.333 (inactive) | -0.0583 (inactive) | 0.735 (inactive) |
| CALRKRSVDQAGNASASA [FS-1884] | 6.21 (active) | 7.15 (active) | 6.93 (active) |
| CAQMYTNVDQAGNASASA [HC710] | 0.349 (inactive) | -0.937 (inactive) | 0.488 (inactive) |
| CARRKRAVNPAGNASASA [FS-2294] | 5.19 (active) | 3.83 (active) | 4.64 (active) |
| CARRKRAKVEAGNASASA [FS-3051] | 2.74 | 5.28 (active) | 7.03 (active) |
| CARRMRRAGQAGNASASA [FS-2178] | 3.82 (active) | 5.28 (active) | 6.43 (active) |
| CANWTRGERCAGNASASA [HC483] | 0.47 (inactive) | 1.14 | 0.279 (inactive) |
| CAFVVTSTWVAGNASASA [HC2147] | 0.62 (inactive) | 0.171 (inactive) | -0.5 (inactive) |
| CAGENLYFQGAGNASASA [TV2] | -1.7 (inactive) | -0.261 (inactive) | -0.768 (inactive) |
| CAVVCCHMSYAGNASASA [HC109] | 1.01 | -0.749 (inactive) | 0.554 (inactive) |
| CAGAYMSKAHAGNASASA [HC793] | -0.996 (inactive) | -1.61 (inactive) | -0.903 (inactive) |
| CASTPCSHHLAGNASASA [HC2535] | 0.275 (inactive) | 0.419 (inactive) | -0.167 (inactive) |
| CAREDRFFCPAGNASASA [FS-2001] | -0.0818 (inactive) | 0.295 (inactive) | -0.529 (inactive) |
| CARRKRYRNFAGNASASA [FS-1836] | 1.23 | 0.582 (inactive) | 2.95 |
| CARRKRSRKPAGNASASA [FS-1835] | 6.72 (active) | 6.37 (active) | 6.82 (active) |
| CARRKKARGPAGNASASA [FS-2776] | 0.453 (inactive) | -0.0472 (inactive) | -0.48 (inactive) |
| CARRKRKEKQAGNASASA [FS-3231] | -1.72 (inactive) | -1.54 (inactive) | 0.219 (inactive) |
| CARMKRSRCPAGNASASA [FS-2721] | 5.18 (active) | 7.21 (active) | 5.91 (active) |
| CARRKRSVAQAGNASASA [FS-1919] | 4.44 (active) | 4.31 (active) | 4.11 (active) |
| CARMKRFRVDAGNASASA [FS-2719] | -0.757 (inactive) | 0.996 (inactive) | 1.75 |
